From PubChem BioAssay AID1851 (National Center for Advancing Translational Sciences (NCATS), 2009)
Several values for one entry are separate records, joined by “and”; a condition that tells them apart may be missing. Equal entries are not always repeated. Among all 16,000 compounds or so, about 5,100 (32%) were called active. About 25% were inconclusive and are not listed. The list shows a part of the results. A number with no mark means an inactive call. Calls follow the shape of the dose curve; as a rule, active = well fitted curve in the direction sought with a large enough effect; inconclusive = small, poorly fitted or top-dose-only effect, or effect the other way; inactive = no such curve, though single readings can be large or run the other way.
% is scaled to controls: 0 for no effect and ±100 for the full control effect.

What follows are molecules tested against Cytochrome P450 3A4 (Homo sapiens) (UniProt P08684) (assay: Cytochrome panel assay with activity outcomes). Conditions: recombinant CYP, pro-luciferin dealkylation, luminescence, p450-cyp3a4; series mostly up to 57.1 µM.
Cytochrome P450 3A4 (Homo sapiens), sequence (P08684 whole entry, looked up): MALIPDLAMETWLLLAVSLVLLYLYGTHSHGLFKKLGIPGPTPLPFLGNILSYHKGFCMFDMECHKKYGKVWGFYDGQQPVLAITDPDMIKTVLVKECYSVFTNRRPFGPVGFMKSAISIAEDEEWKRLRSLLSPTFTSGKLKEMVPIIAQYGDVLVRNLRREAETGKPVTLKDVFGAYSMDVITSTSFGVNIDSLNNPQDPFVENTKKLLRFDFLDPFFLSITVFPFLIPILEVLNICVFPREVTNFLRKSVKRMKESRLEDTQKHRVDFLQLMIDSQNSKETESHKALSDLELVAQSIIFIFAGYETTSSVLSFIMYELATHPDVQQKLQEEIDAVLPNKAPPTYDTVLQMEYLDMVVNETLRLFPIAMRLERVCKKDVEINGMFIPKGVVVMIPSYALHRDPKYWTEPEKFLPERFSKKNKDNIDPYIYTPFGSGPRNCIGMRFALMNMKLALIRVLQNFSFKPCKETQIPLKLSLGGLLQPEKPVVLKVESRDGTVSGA
In the case of `CCC(C)NS(=O)(=O)c1ccc(OCC(=O)NCC2CCCO2)cc1` (stereo unspecified), the AC50 was “inactive”. With `COc1ccc(NC(=O)N2CC3(CCN(C(=O)c4ccco4)CC3)C2)cc1` the AC50 was “inactive”. `CCOC(=O)N/N=C1/C[C@@H](O)[C@@H](O)[C@@H]2[C@@H]3C(=O)N(CC)C(=O)[C@H]3CC[C@H]12` showed an activity, negative = inhibition of -6.5% [at 11.4 µM]. With `Cc1cnc(CNc2ncncc2-c2c(C)noc2C)cn1` the AC50 was 12.6 µM (active). `Clc1ccc2c(c1)C(c1cccs1)=NNC(c1cccnc1)=N2` was tested, and the AC50 was 10 µM (active). For `COc1ccc(NC(=O)c2cc3n(n2)C(C(F)(F)F)CC(c2ccc4c(c2)OCO4)N3)cc1OC` (stereo unspecified), the AC50 was “inactive”. `CCCc1cc2c(cc1NC(=O)c1ccccc1C)OCO2` was tested, and the AC50 was 2.51 µM (active). With `COC(=O)[C@@]1(Cc2ccc(F)cc2)[C@H]2c3cc(C(=O)N4CCCC4)n(CCc4c[nH]c5ccccc45)c3C[C@H]2CN1C(=O)c1ccccc1` the AC50 was 1 µM (active). For `CC1(C)CC(=O)C2=C(C1)N(Cc1cccnc1)C(=O)C2(NC(=O)c1cccnc1)C(F)(F)F` (stereo unspecified), the AC50 was 12.6 µM (active). In the case of `O=C(CCN1CCN(c2ccccc2F)CC1)Nc1ccccc1F`, the AC50 was “inactive”. In the case of `CSc1nc(-c2ccc(C)cc2)[nH]c1S(=O)(=O)c1ccccc1`, the AC50 was 28.2 µM (active). For `O=C(CN(CC1CCCO1)C(=O)CNS(=O)(=O)c1ccc(Cl)cc1)NCCc1ccccc1` (stereo unspecified), the AC50 was 11.2 µM (active). In the case of `CCC(=S)/C=C1\Sc2ccc3ccccc3c2N1CCCS(=O)(=O)O`, the AC50 was “inactive”. For `CN(Cc1ccco1)c1cc(-c2cccnc2)ncn1`, the AC50 was 3.16 µM (active). In the case of `Fc1ccc(Nc2ncncc2-c2ccoc2)cc1`, the AC50 was 0.501 µM (active). With `CCC[C@@H]1C[C@@]1(CCC)C(NC(=O)c1ccco1)c1ccc(Cl)cc1` (stereo partly specified) the AC50 was 12.6 µM (active). `Cc1ccc(C2=NN(S(C)(=O)=O)C(c3cccs3)C2)cc1` (stereo unspecified) showed an activity, negative = inhibition of -2.01% [at 2.29 µM]. `O=C(Nc1ccccc1)c1cc(-n2cnnc2)ccc1Cl` was tested, and the AC50 was “inactive”. `COCCNC(=O)COc1ccc(Oc2ccccc2)cc1` was tested, and the AC50 was “inactive”. Molecule `NCS(=O)(=O)O` has an activity, negative = inhibition of -9.19% [at 11.4 µM]. `Cc1ccc(S(=O)(=O)N2CCCC(C(=O)NCCCN3CCCCC3C)C2)cc1` (stereo unspecified) was tested, and the AC50 was 14.1 µM (active). In the case of `O=c1nc2ccccc2c2n1CC(CN1CCN(c3cccc(Cl)c3)CC1)N2` (stereo unspecified), the AC50 was “inactive”. `CC(C)CC(=O)N[C@H](C(=O)N[C@H](C(=O)N[C@@H](CC(C)C)[C@H](O)CC(=O)N[C@@H](C)C(=O)N[C@@H](CC(C)C)[C@H](O)CC(=O)O)C(C)C)C(C)C` showed an activity, negative = inhibition of -8.61% [at 25.6 µM]. With `Cc1cc(C)c2cc(C#N)c(NCCOC(=O)c3ccccc3C)nc2c1` the AC50 was 7.08 µM (active). For `FC(F)(F)c1ccccc1-c1cc(NCCN2CCOCC2)ncn1`, the AC50 was “inactive”. `Cc1ccc(S(=O)(=O)N[C@H]2COC(=O)C/C=C\[C@@H](C)[C@H](NS(=O)(=O)c3ccc(C)cc3)COC(=O)C/C=C\[C@H]2C)cc1` was tested, and the AC50 was 3.16 µM (active). `CCOc1c2ccc(C(=O)NCCCCc3ccccc3)cc2nn1C` was tested, and the AC50 was “inactive”. In the case of `COC(=O)c1c(-c2ccc3ccccc3c2)csc1NC(=O)Cc1ccc(OC)c(OC)c1`, the AC50 was 1.78 µM (active). For `CCOc1ccc(/C(O)=C2/C(=O)C(=O)N(CCOCCO)C2c2cccnc2)cc1` (stereo unspecified), the AC50 was “inactive”. `CO[C@@H]1COC(=O)[C@H](CCSC)NC(=O)C/C=C\[C@@H](C)COC(=O)[C@@H]2CCCN2C(=O)C/C=C\[C@H]1C` gave an activity, negative = inhibition of -23.1% [at 11.4 µM]. `CCOC(=O)[C@]1(CC(=O)O)CCCC1=O` showed an activity, negative = inhibition of -3.51% [at 11.4 µM]. In the case of `COCCn1c(=O)c(-c2cccs2)nc2cnc(N(C)C)nc21`, the AC50 was 7.94 µM (active). With `CC1(C)O[C@H]2[C@@H](c3[nH]nc4c(=O)[nH]c(=O)[nH]c34)OC[C@H]2O1` the activity, negative = inhibition was -0.0029% [at 11.4 µM]. In the case of `O=C(CSc1ccc(Cl)cc1)Nc1cccc(-c2nc3ncccc3o2)c1`, the AC50 was 12.6 µM (active). For `Cc1cnn(-c2cc(N/N=C/c3ccccc3F)ncn2)c1`, the activity, negative = inhibition was -16.7% [at 2.29 µM]. In the case of `CC(=O)NS(=O)(=O)c1ccc(NC(=O)NC2CCCCC2)cc1`, the AC50 was “inactive”. In the case of `Cc1cccc2cc(=O)[nH]c(C)c12`, the AC50 was “inactive”. With `COc1cc(C(=O)NCCC(C)C)c([N+](=O)[O-])cc1OC` the AC50 was 15.8 µM (active). In the case of `Cc1cccc(N/C(N)=N/c2nc(C)cc(C)n2)c1`, the AC50 was “inactive”. Molecule `COC(=O)[C@H](Cc1ccccc1)NC(=O)[C@@H](C)CO` has an activity, negative = inhibition of -44.5% [at 11.4 µM]. For `CC(=O)N(/N=C1\Sc2ccccc2C1=O)c1ccccc1`, the AC50 was “inactive”. `COc1ccc(S(=O)(=O)N2CCC(N3CCCCC3)CC2)cc1` was tested, and the AC50 was “inactive”. In the case of `CCn1c(CNC(=O)COc2ccc(C(C)C)cc2)nnc1SCC(=O)Nc1cc(F)ccc1C`, the AC50 was 10 µM (active). In the case of `O=C(NCCN1CCOCC1)c1csc2c1CCCCC2`, the activity, negative = inhibition was -7.18% [at 2.29 µM]. In the case of `O=C(Nc1ccc(-c2csc(-c3ccccc3)n2)cc1)c1ccccc1Cl`, the AC50 was “inactive”. `CC(C)=CCC/C(C)=C/CO/N=C1/C[C@@H](O)[C@@H](O)[C@@H]2[C@@H]3C(=O)N(C[C@@H]4CCCO4)C(=O)[C@H]3CC[C@@H]12` gave an activity, negative = inhibition of -23% [at 11.4 µM]. For `COc1ccc(NC(=O)N2CCC3(CC2)CCN(S(C)(=O)=O)CC3)cc1`, the AC50 was “inactive”. For `CO[C@@H]1COC(=O)[C@H](Cc2ccccc2)NC(=O)C/C=C\[C@@H](C)[C@H](OC)COC(=O)[C@@H](C)NC(=O)C/C=C\[C@H]1C`, the activity, negative = inhibition was -25.2% [at 11.4 µM] and -29.9% [at 11.4 µM]. `N#C/C(=C\c1ccc(Cl)cc1)c1nc2ncccc2[nH]1` was tested, and the activity, negative = inhibition was -7.91% [at 2.29 µM]. With `COC(=O)C1=C(C)N=C2SC(C)C(=O)N2C1/C=C/c1ccccc1` (stereo unspecified) the AC50 was 12.6 µM (active). In the case of `O=C(NCc1ccccc1)c1ccc(S(=O)(=O)N2CCCc3ccccc32)cc1`, the AC50 was 10 µM (active). In the case of `O=C(c1csnn1)N1CCC2(CCCN(c3ccc(-c4ccccc4)cc3)C2)CC1`, the AC50 was 7.94 µM (active). `CC(C)CCn1nnnc1C(c1ccc(F)cc1)N1CCN(C(=O)c2ccco2)CC1` (stereo unspecified) was tested, and the AC50 was 7.94 µM (active). With `COc1ccc2nccc(SCC(=O)O)c2c1` the activity, negative = inhibition was -8.31% [at 11.4 µM]. For `CCCn1c(N)c(C(=O)CSc2nc(C)cs2)c(=O)n(C)c1=O`, the AC50 was 6.31 µM (active). For `C[C@H](O)CO[C@H]1[C@H]2O[C@H]3[C@H](O)[C@@H](O)[C@@H](O[C@H]4[C@H](O)[C@@H](O)[C@@H](O[C@H]5[C@H](O)[C@@H](O)[C@@H](O[C@H]6[C@H](O)[C@@H](OC[C@H](C)O)[C@@H](O[C@H]7[C@H](O)[C@@H](OC[C@H](C)O)[C@@H](O[C@H]8[C@H](O)[C@@H](O)[C@@H](O[C@@H]([C@@H]1O)[C@@H](CO)O2)O[C@@H]8CO)O[C@@H]7CO)O[C@@H]6CO)O[C@@H]5CO)O[C@@H]4CO)O[C@@H]3CO`, the AC50 was “inactive”.
